Experimental data published in PubChem BioAssay (NCATS).
Records with an inconclusive call do not appear. Activity calls are given as the source filed them. Calls follow the shape of the dose curve; as a rule, active = well fitted curve in the direction sought with a large enough effect; inconclusive = small, poorly fitted or top-dose-only effect, or another doubt; inactive = no such curve, though single readings can be large; an effect the other way counts as inactive or inconclusive.

Experiments:
[1] = qHTS of pediatric cancer cell lines to identify multiple opportunities for drug repurposing: Primary screen for TC32 cells (AID 1347089); also: nearly all actives have a fitted effect of over 60% in size
Summary of the method: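 In the primary qHTS, MIPE compounds were tested at 11 concentrations (0.78 nM to 46 µM) and NPC compounds at 8 (0.59 nM to 46 µM) on TC32 cells for 48 h. CellTiter-Glo luminescence gave viability.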

[2] = qHTS of pediatric cancer cell lines to identify multiple opportunities for drug repurposing: Primary screen for DAOY cells (AID 1347090); also: series mostly up to about 46 µM; nearly all actives have a fitted effect of over 55% in size
Summary of the method: (§1)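 Viability measured as metabolically active cells via CellTiter-Glo luminescence following 48 hours of compound exposure, 11-point dilutions in confirmatory testing. 500-1,000 cells/well plated 5 hours before dosing; controls were DMSO and 2.3 µM bortezomib.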

[3] = qHTS of pediatric cancer cell lines to identify multiple opportunities for drug repurposing: Primary screen for SJ-GBM2 cells (AID 1347091)
Summary of the method: as §1

[4] = qHTS of pediatric cancer cell lines to identify multiple opportunities for drug repurposing: Primary screen for A673 cells (AID 1347092); also: nearly all actives have a fitted effect of over 45% in size
Summary of the method: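 48 h compound exposure, A673, 500-1,000 cells/well, 37 degrees C/5% CO2. MIPE: 11-point, 0.78 nM-46 µM; NPC: 8-point, 0.59 nM-46 µM (final). Readout CellTiter-Glo luminescence after 15 min RT.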

[5] = qHTS of pediatric cancer cell lines to identify multiple opportunities for drug repurposing: Primary screen for BT-37 cells (AID 1347094); also: series mostly up to about 57 µM
Summary of the method: (§2)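 Plated cells (500-1,000 per well, growth media) were allowed to settle for 5 hours, treated with compound dilutions for 48 hours, then lysed with CellTiter-Glo for 15 min at room temperature before luminescence reading.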

[6] = qHTS of pediatric cancer cell lines to identify multiple opportunities for drug repurposing: Primary screen for NB-EBc1 cells (AID 1347095)
Summary of the method: as §2

[7] = qHTS of pediatric cancer cell lines to identify multiple opportunities for drug repurposing: Primary screen for U-2 OS cells (AID 1347096); also: nearly all actives have a fitted effect of over 50% in size
Summary of the method: (§3)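 Viability after 48 h compound treatment at 37C, 500-1,000 cells/well, read as ATP luminescence with CellTiter-Glo. Primary screens used 11-point (MIPE, 0.78 nM-46 µM) or 8-point (NPC, 0.59 nM-46 µM) final concentrations; follow-up screens used 11-point dilutions.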

[8] = qHTS of pediatric cancer cell lines to identify multiple opportunities for drug repurposing: Primary screen for Saos-2 cells (AID 1347097); also: nearly all actives have a fitted effect of over 40% in size
Summary of the method: as §2

[9] = qHTS of pediatric cancer cell lines to identify multiple opportunities for drug repurposing: Primary screen for SK-N-SH cells (AID 1347098);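 also: DMSO served as neutral control and bortezomib at 2.3 µM as positive control; nearly all actives have a fitted effect of over 65% in size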
Summary of the method: (§4)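 Cells (500-1,000/well) rested 5 h, then received compounds for 48 h; metabolically active cells were measured by CellTiter-Glo luminescence. Final concentrations spanned up to 46 µM (MIPE, 11-point) or 0.59 nM-46 µM (NPC, 8-point) in primary screens, 11-point in follow-ups.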

[10] = qHTS of pediatric cancer cell lines to identify multiple opportunities for drug repurposing: Primary screen for LAN-5 cells (AID 1347100)
Summary of the method: as §3

[11] = qHTS of pediatric cancer cell lines to identify multiple opportunities for drug repurposing: Primary screen for BT-12 cells (AID 1347101); also: nearly all actives have a fitted effect of over 25% in size
Summary of the method: as §4

[12] = qHTS of pediatric cancer cell lines to identify multiple opportunities for drug repurposing: Primary screen for OHS-50 cells (AID 1347103); also: nearly all actives have a fitted effect of over 40% in size; also: potency is read from the fitted curve at half-maximal effect
Summary of the method: as §4

[13] = qHTS of pediatric cancer cell lines to identify multiple opportunities for drug repurposing: Primary screen for RD cells (AID 1347104); also: nearly all actives have a fitted effect of over 55% in size
Summary of the method: as §2

[14] = qHTS of pediatric cancer cell lines to identify multiple opportunities for drug repurposing: Primary screen for MG 63 (6-TG R) cells (AID 1347105); also: nearly all actives have a fitted effect of over 50% in size; also: potency is read from the fitted curve at half-maximal effect
Summary of the method: as §2

[15] = qHTS of pediatric cancer cell lines to identify multiple opportunities for drug repurposing: Primary screen for control Hh wild type fibroblast cells (AID 1347106);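 also: series mostly up to about 46 µM; a drop in luminescence marks cytotoxicity and a rise apparent proliferation; nearly all actives have a fitted effect of over 55% in size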
Summary of the method: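 Cells (500-1,000/well) in growth media were settled 5 h at 37 degrees C, then given compounds for 48 h. Viability was read as CellTiter-Glo luminescence. Primary runs used MIPE at 11 points (0.78 nM-46 µM) and NPC at 8 points (0.59 nM-46 µM); follow-ups used 11 points.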

[16] = qHTS of pediatric cancer cell lines to identify multiple opportunities for drug repurposing: Primary screen for SK-N-MC cells (AID 1347093); also: series mostly up to about 46 µM
Summary of the method: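 Metabolically active cells were quantified by ATP-dependent luminescence (CellTiter-Glo, 15 min at room temperature) following 48 h treatment. Cells had been plated at 500-1,000 per well and settled for 5 h beforehand.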

[17] = qHTS of pediatric cancer cell lines to identify multiple opportunities for drug repurposing: Primary screen for Rh18 cells (AID 1347102); also: nearly all actives have a fitted effect of over 65% in size; also: potency is read from the fitted curve at half-maximal effect
Summary of the method: as §3

[18] = qHTS of pediatric cancer cell lines to identify multiple opportunities for drug repurposing: Primary screen for NB1643 cells (AID 1347099); also: nearly all actives have a fitted effect of over 50% in size
Summary of the method: as §2

Measured: Potency

O=C(O)COc1nn(Cc2ccccc2)c2ccccc12
inactive: [1] | [2] | [3] | [4] | [5] | [6] | [7] | [8] | [9] | [10] | [11] | [12] | [13] | [14] | [15]

O=C1NS(=O)(=O)c2ccccc21
inactive: [1] | [2] | [4] | [16] | [5] | [6] | [7] | [8] | [9] | [10] | [11] | [17] | [12] | [13] | [14] | [15]

NCC(=O)CCC(=O)O
inactive: [1] | [2] | [4] | [16] | [5] | [6] | [7] | [8] | [9] | [18] | [11] | [17] | [12] | [13] | [14] | [15]

CCCCN(CCCC)CC(O)c1cc(Cl)cc2c1-c1ccc(Cl)cc1/C2=C/c1ccc(Cl)cc1 (stereo not given)
active: [17] 21100 nM
inactive: [1] | [2] | [3] | [16] | [6] | [7] | [9] | [14] | [15]

N[C@@H](CSCCCO)C(=O)O
inactive: [1] | [2] | [3] | [4] | [5] | [6] | [7] | [8] | [9] | [11] | [17] | [12] | [13] | [14] | [15]

CCCOC(=O)c1ccccc1
inactive: [1] | [2] | [4] | [16] | [5] | [6] | [7] | [8] | [9] | [18] | [10] | [11] | [12] | [13] | [14] | [15]

CCCCCCCCCCCCCCCCCCOCC(O)CO (stereo not given)
inactive: [1] | [2] | [4] | [16] | [5] | [6] | [7] | [8] | [9] | [18] | [10] | [11] | [17] | [12] | [14] | [15]

CC(=O)Oc1ccc(C2(c3ccc(OC(C)=O)cc3)C(=O)Nc3ccccc32)cc1
active: [12] 1100 nM | [14] 168 nM
inactive: [1] | [2] | [3] | [4] | [5] | [6] | [7] | [8] | [9] | [10] | [11] | [17] | [15]

O=C1OC(OC(=O)c2cccnc2Nc2cccc(C(F)(F)F)c2)c2ccccc21 (stereo not given)
inactive: [1] | [2] | [3] | [5] | [6] | [7] | [8] | [9] | [18] | [10] | [11] | [17] | [12] | [14] | [15]

COc1ccc2[nH]c(S(=O)Cc3ncc(C)c(OC)c3C)nc2n1 (stereo not given)
inactive: [1] | [2] | [3] | [4] | [5] | [6] | [7] | [8] | [9] | [18] | [11] | [12] | [13] | [14] | [15]

CC(=O)Nc1ccc(/C=N/NC(N)=S)cc1
inactive: [1] | [2] | [3] | [4] | [5] | [6] | [7] | [8] | [9] | [18] | [11] | [17] | [12] | [13] | [14] | [15]

CC/C=C(\C(=O)N[C@@H]1C(=O)N2C(C(=O)OCOC(=O)C(C)(C)C)=C(COC(N)=O)CS[C@H]12)c1csc(N)n1
inactive: [1] | [2] | [4] | [16] | [5] | [6] | [7] | [8] | [9] | [18] | [10] | [11] | [17] | [12] | [13] | [14] | [15]

COc1cc2[nH]c(=O)[nH]c(=O)c2cc1OC
inactive: [1] | [2] | [4] | [16] | [5] | [6] | [7] | [8] | [9] | [18] | [11] | [12] | [13] | [14] | [15]

c1ccc2c(CC3=NCCN3)cccc2c1
inactive: [1] | [2] | [3] | [4] | [5] | [6] | [7] | [9] | [18] | [10] | [17] | [14] | [15]
